The text below walks through data of PubChem BioAssay AID624256 (NMMLSC, 2012).

Hit rate of the full screen: of about 360,000 compounds, about 3,700 (1%) were called active. Inconclusive results (about 2%) are left out.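 The calls were made as follows: active = normalized GFP-positive differentiation at or above the plate's own cutoff, the solvent-only control mean plus 3 SD; inconclusive = no clear call, values can overlap the other calls; inactive = the rest.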 What follows is part of a selection rich in actives, with near analogues and random picks from the rest.

The nature of this experiment: induction of myeloid progenitor differentiation, primary screen, cell-based, flow cytometry, MLPCN library (AID 624256).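 As to GFP+ MAC1+ double positive: cells exposed to compound for four days before flow analysis.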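 As to normalized GFP-positive differentiation: cells exposed to compound for four days before flow analysis; 0% = DMSO wells and 100% = fulvestrant positive control at 5 µM.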 Particulars: ER-HoxA9 myeloid progenitors, lysozyme-GFP differentiation, at 10 µM; GFP+ MAC1+ double positive: measured here: differentiation confirmed by MAC1 staining, stronger effect = higher value; normalized GFP-positive differentiation: stronger effect = higher value.
Take `O=C(Cc1csc(Nc2nc(=S)[nH]c3ccccc23)n1)NCCCN1CCN(c2cccc(Cl)c2)CC1`: the GFP+ MAC1+ double positive is 1% and the call was inactive.
For `C/C(=N\NC(=O)c1ccc(CSc2nc(C)cc(C)n2)cc1)C1CCCCC1`, the GFP+ MAC1+ double positive is 1.3% and the normalized GFP-positive differentiation is 21.9% (active).
With `CCOC(=O)[C@]12CCC=C1N(Cc1ccccc1)C(=O)[C@H](CC(=O)N1CCCC1)C2`, the GFP+ MAC1+ double positive is 0.9% and the result was inactive.
With `O=C(Cc1cccs1)NCc1cccc(C(F)(F)F)c1`, the GFP+ MAC1+ double positive came to 3.5% and the normalized GFP-positive differentiation is 341% (active).
For `CCOC(=O)C1CCCN(C(=O)c2cccc3ccccc23)CC1` (centres undefined), the GFP+ MAC1+ double positive amounted to 1.7% and the outcome was inactive.
In the case of `CCCCNC(=O)C[C@@H]1C[C@@]2(C(=O)OCC)CCC=C2N(Cc2cccc3ccccc23)C1=O`, the GFP+ MAC1+ double positive was 0.6% and the compound was classed as inactive.
For the compound `O=C(CN(c1ccccc1)S(=O)(=O)c1ccc(Cl)cc1)Nc1ccccc1C(=O)N1CCCC1`, the GFP+ MAC1+ double positive was determined as 17.3% and the normalized GFP-positive differentiation was 34.3% (active).
`Cc1ccc(COc2ccc(/C=N/NC(=O)CN3CCCCC3)cc2)cc1`: the GFP+ MAC1+ double positive stood at 0.2% and the compound was called inactive.
As to `O=C(Nc1cccc(C(F)(F)F)c1)c1ccc(N2CCNCC2)c([N+](=O)[O-])c1`, the GFP+ MAC1+ double positive was 0.4% and the call was inactive.
For `O=C(c1cc(-c2ccco2)nc2ccccc12)N(Cc1nnc(-c2ccc(Cl)cc2)o1)C1CC1`, the GFP+ MAC1+ double positive worked out at 1.9% and the normalized GFP-positive differentiation is 11.9% (active).
Take `COC(=O)C1C(=O)c2c([nH]c(C(=O)OCCSC)c2C)CC1C` (centres undefined): the GFP+ MAC1+ double positive is 3.1% and the outcome was inactive.
On the same counts, the results for `CC(C)(C)N1C(=O)c2c(C(=O)OCc3ccccc3)[nH]c(-c3ccccc3)c2C1=O` are 1.4% and “inactive”.
As to `CCOC(=O)c1cc2cc(OC)ccc2n1C1CCN(C)CC1`, the GFP+ MAC1+ double positive was determined as 0.3% and the compound was called inactive.
For `COc1ccc(C(c2nnnn2C2CCCC2)N2CCN(C/C=C/c3ccccc3)CC2)cc1` (centres undefined), the GFP+ MAC1+ double positive came out at 0.9% and the result was inactive.
Regarding `COc1ccc(S(=O)(=O)NC(=O)C2(C)CCN2C(=O)COc2ccc(Cl)cc2)cc1` (centres undefined), the GFP+ MAC1+ double positive worked out at 0.8% and the call was inactive.
For `CC12CCC(=O)C=C1CCC1C2C(O)CC2(C)C1CCC2(O)C(O)CO` (centres undefined), the GFP+ MAC1+ double positive was 1.1% and the outcome was inactive.
Turning to `CCOc1ccc(CCN2C(=O)C(=O)N([C@@H](Cc3ccc(O)cc3)CN3CCC[C@H]3CN3C(=O)C(=O)NC[C@@H]3CC(C)C)C[C@@H]2Cc2ccccc2)cc1`, the GFP+ MAC1+ double positive was determined as 1% and the outcome was inactive.
Take `CCCCOCCCNC(=O)C[C@@H]1C[C@@]2(C(=O)OCC)CCCC=C2N(CCC2=CCCCC2)C1=O`: the GFP+ MAC1+ double positive came out at 1.7% and the call was inactive.
Consider `COC(=O)[C@]12CCCCC=C1N(CCC1=CCCCC1)C(=O)[C@H](CC(=O)N1CCSCC1)C2`, for which the GFP+ MAC1+ double positive worked out at 0.5% and the call was inactive.
Turning to `COC(=O)c1c(-c2ccc(C)cc2)csc1N`, the GFP+ MAC1+ double positive amounted to 2% and the call was inactive.
Consider `c1ccc2c(CCN3CCNC[C@H]3Cc3cccc4ccccc34)cccc2c1`, for which the GFP+ MAC1+ double positive came to 6% and the result was inactive.
The corresponding values for `Cc1ccc(C2CC(c3cccc(NS(C)(=O)=O)c3)=NN2S(C)(=O)=O)cc1` (centres undefined) are 0.5% and “inactive”.
In the case of `COc1ccccc1CNC(=O)C1CCN(S(C)(=O)=O)CC1`, the GFP+ MAC1+ double positive stood at 0.7% and the call was inactive.
With `CC(NC(=O)COC(=O)c1ccc(Cl)cc1O)c1ccc(F)cc1` (centres undefined), the GFP+ MAC1+ double positive turned out to be 6.2% and the normalized GFP-positive differentiation is 140% (active).
In the case of `CCOc1ccc(Cl)cc1-c1cc(C(=O)NCc2cccs2)[nH]n1`, the GFP+ MAC1+ double positive worked out at 1.7% and the compound was called inactive.
Turning to `CCN(CC)CCN(C)C(c1ccnc2ccccc12)c1nnnn1-c1ccc2c(c1)OCCO2` (centres undefined), the GFP+ MAC1+ double positive worked out at 2.1% and the outcome was inactive.
On to `COc1ccccc1Cc1c(-c2ccc(Cl)cc2)nc2c3ccccc3ccn12`, for which the GFP+ MAC1+ double positive was 0.5% and the call was inactive.
Consider `CC(=O)C[C@@H]1OC[C@H](CO)N1S(=O)(=O)c1ccc(C)cc1`, for which the GFP+ MAC1+ double positive was 2.1% and the outcome was inactive.
For the compound `CSCCC(C(=O)NC(C)(C)C)n1c(-c2ccccc2)nc2ccccc21` (centres undefined), the GFP+ MAC1+ double positive came out at 4% and the call was inactive.
For the compound `COc1ccc(C2OC(CCc3ccccc3)Cc3[nH]c(=S)[nH]c(=O)c32)cc1` (centres undefined), the GFP+ MAC1+ double positive turned out to be 1.5% and the call was inactive.
The corresponding values for `Cc1noc(C)c1C(=O)N1CCC1(C)C(=O)NS(=O)(=O)c1ccc(C#N)cc1` (centres undefined) are 1.2% and “inactive”.
The corresponding values for `COC(=O)[C@]12CCCCC=C1N(Cc1ccccc1)C(=O)[C@H](CC(=O)NCc1ccc(C)o1)C2` are 1.2% and “inactive”.
On the same counts, the results for `COC(=O)c1ccc(-c2noc(CN(Cc3ccccn3)CC3CCCO3)n2)cc1` (centres undefined) are 0.3% and “inactive”.
On to `CN1/C(=c2/s/c(=C3/C(=O)N(c4ccccc4)NC3=Nc3ccccc3)n(C)c2=O)C(C)(C)c2ccccc21`, for which the GFP+ MAC1+ double positive was found to be 13.2% and the normalized GFP-positive differentiation is 200% (active).
Consider `CCOC(=O)CSc1nnc(CNC(=O)c2cccs2)n1-c1ccccc1`, for which the GFP+ MAC1+ double positive is 1.4% and the result was inactive.
For `Cc1cc(C)cc(OCC(=O)NNC(=O)c2cc3ccccc3oc2=O)c1`, the GFP+ MAC1+ double positive stood at 0.7% and the compound was called inactive.
On the same counts, the results for `O=c1oc2ccccc2c(=O)c2ccccc12` are 1.6% and “inactive”.
`N#CC1=C(N)Oc2c(ccc3cccnc23)C1c1ccncc1` (centres undefined): the GFP+ MAC1+ double positive is 0% and the compound was called inactive.
With `Cc1ccc(Nc2cc(C)nc3c(C)ccc([N+](=O)[O-])c23)cc1`, the GFP+ MAC1+ double positive worked out at 8.4% and the normalized GFP-positive differentiation was 156% (active).
For the compound `Cc1nn(-c2cc(Cl)ccc2N)c(=O)c2ccccc12`, the GFP+ MAC1+ double positive stood at 7.4% and the normalized GFP-positive differentiation is 51.3% (active).
Consider `COc1cccc(-c2noc(C3CCCN(C(=O)c4ccc(F)cc4)C3)n2)c1` (centres undefined), for which the GFP+ MAC1+ double positive came to 1.2% and the outcome was inactive.
For `CCOc1ccc(C(=O)Nc2ccc(S(=O)(=O)NCC3CCCO3)cc2)cc1OCC` (centres undefined), the GFP+ MAC1+ double positive amounted to 2.1% and the normalized GFP-positive differentiation is 18.3% (active).
